The source made the active and inactive calls.
What was measured:
[1] = optical density shifts of acrAB sulA E. coli – strain DRC41, OD650, 48 h, E. coli filamentation inducer project, primary screen (AID 1152); settings: higher = more signal, called active from +8 up or from −8 down;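 further: E. coli MC1000 strain DRC41 lacking acrAB efflux pump and sulA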
[2] = probe aLefty1 binding on compound microarray – biochemical, small-molecule microarray, 635/667 nm fluorescence, primary screen (AID 1153); settings: higher = more signal;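 further: score merges spot fluorescence with signal-to-noise ratio from the scanned slide images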
[3] = plasmodial surface anion channel blockers, osmotic lysis – cell-based, P. falciparum Indochina, OD700, 1 h, primary screen (AID 1154); settings: P. falciparum Indochina infected RBC osmotic lysis, higher = more signal, called active from +8 up or from −8 down
[4] = plasmodial surface anion channel blockers, osmotic lysis – cell-based, P. falciparum Indochina, OD700, 2 h, primary screen (AID 1155);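 further: lysis reports solute entry through the parasite surface anion channel PSAC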; settings: P. falciparum Indochina infected erythrocytes, higher = more signal, called active from +8 up or from −8 down
[5] = changes in parasitized red cell lysis, either direction – P. falciparum Indochina, OD700, 3 h, PSAC antagonist project, primary screen (AID 1156); settings: P. falciparum-infected erythrocytes, osmotic lysis, higher = more signal, called active from +8 up or from −8 down
[6] = plasmodial surface anion channel blockers, osmotic lysis – cell-based, P. falciparum Indochina, OD700, 18 h, primary screen (AID 1157); settings: P. falciparum Indochina infected erythrocytes, osmotic lysis OD700, 18 h; higher = more signal, called active from +8 up or from −8 down
[7] = S6 kinase pathway phospho-S6 level changes – cell-based, A549, cytoblot, luminescence, serum-stimulated, primary screen (AID 1158); settings: 5 h, higher = more signal;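 further: serum-stimulated A549 lung adenocarcinoma cells; signal is phosphorylated S6 detected by cytoblot immunostaining with HRP secondary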
[8] = molecular target: NADPH oxidase 2 (Homo sapiens) (UniProt P04839); assay: compounds shifting NOX2 Amplex Red fluorescence – cell-based, HEK293-NOX2, PMA-stimulated, NOX inhibitor project, primary screen (AID 1159); settings: 45 min, higher = more signal, called active from +8 up or from −8 down; further: test concentration not given here
[9] = molecular target: NADPH oxidase 4 (Homo sapiens) (UniProt Q9NPH5); assay: compounds shifting NOX4 Amplex Red fluorescence – cell-based, HEK293-NOX4, tetracycline-induced, NOX inhibitor project, primary screen (AID 1160); settings: HEK293-NOX4, Amplex Red H2O2 fluorescence, 45 min; higher = more signal, called active from +8 up or from −8 down
[10] = molecular target: NADPH oxidase 5 (Homo sapiens) (UniProt Q96PH1); assay: compounds shifting NOX5 Amplex Red fluorescence – cell-based, HEK293-NOX5, NOX inhibitor project, primary screen (AID 1161); settings: HEK293-NOX5, ionomycin, 45 min, higher = more signal
Chain of NADPH oxidase 5 (Homo sapiens) (Q96PH1 whole entry, looked up): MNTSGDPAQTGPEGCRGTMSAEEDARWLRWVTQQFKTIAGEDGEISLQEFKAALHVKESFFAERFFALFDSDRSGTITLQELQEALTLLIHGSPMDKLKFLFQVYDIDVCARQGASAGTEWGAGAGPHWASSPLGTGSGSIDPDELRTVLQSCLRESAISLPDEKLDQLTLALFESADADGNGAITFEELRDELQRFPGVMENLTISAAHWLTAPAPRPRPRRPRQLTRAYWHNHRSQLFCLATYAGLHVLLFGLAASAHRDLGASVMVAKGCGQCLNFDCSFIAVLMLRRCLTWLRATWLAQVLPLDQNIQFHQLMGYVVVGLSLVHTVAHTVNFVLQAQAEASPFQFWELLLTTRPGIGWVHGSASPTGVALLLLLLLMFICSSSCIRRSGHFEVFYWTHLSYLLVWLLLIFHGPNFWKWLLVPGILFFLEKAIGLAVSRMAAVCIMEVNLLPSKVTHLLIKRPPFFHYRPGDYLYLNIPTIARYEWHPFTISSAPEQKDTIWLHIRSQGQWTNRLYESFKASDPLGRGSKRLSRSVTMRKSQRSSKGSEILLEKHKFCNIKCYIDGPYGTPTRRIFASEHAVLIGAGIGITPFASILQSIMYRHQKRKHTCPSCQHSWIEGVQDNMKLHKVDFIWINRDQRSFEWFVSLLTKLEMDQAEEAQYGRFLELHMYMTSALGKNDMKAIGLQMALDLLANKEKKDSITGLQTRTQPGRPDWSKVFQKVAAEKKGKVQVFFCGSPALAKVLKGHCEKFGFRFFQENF

Chain of NADPH oxidase 2 (Homo sapiens) (P04839 whole entry, looked up): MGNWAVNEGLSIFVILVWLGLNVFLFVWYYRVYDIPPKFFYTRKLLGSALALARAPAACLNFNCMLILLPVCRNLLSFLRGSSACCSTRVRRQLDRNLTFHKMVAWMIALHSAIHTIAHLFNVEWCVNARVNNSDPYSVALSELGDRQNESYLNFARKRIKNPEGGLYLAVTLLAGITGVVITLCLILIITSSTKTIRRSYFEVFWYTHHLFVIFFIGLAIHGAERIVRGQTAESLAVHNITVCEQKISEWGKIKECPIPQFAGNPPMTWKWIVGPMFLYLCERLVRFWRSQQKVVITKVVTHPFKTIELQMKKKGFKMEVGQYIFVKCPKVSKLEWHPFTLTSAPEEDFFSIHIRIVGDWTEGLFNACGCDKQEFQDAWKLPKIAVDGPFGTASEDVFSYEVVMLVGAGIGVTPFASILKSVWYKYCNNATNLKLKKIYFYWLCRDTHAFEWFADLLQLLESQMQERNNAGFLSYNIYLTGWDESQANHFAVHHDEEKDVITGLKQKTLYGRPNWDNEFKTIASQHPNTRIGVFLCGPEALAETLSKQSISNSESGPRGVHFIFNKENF
Chain of NADPH oxidase 4 (Homo sapiens) (Q9NPH5 whole entry, looked up): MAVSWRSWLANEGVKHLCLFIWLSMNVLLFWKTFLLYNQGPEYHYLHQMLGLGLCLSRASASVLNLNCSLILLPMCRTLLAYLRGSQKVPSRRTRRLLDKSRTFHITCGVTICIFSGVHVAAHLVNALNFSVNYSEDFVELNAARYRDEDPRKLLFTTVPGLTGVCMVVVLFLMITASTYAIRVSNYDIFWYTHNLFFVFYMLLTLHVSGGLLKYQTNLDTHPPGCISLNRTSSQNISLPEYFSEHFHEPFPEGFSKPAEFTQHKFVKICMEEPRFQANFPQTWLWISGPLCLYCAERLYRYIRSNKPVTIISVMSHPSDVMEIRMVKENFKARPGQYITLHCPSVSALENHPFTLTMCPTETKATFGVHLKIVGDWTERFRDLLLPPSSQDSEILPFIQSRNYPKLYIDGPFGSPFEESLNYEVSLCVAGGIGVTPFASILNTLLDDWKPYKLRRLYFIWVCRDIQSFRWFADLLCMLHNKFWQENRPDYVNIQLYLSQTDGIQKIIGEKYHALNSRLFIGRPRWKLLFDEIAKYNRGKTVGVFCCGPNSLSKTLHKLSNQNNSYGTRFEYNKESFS

Structure (SMILES)	z-score [1]	composite z-score [2]	z-score [3]	z-score [4]	z-score [5]	z-score [6]	z-score [7]	z-score [8]	z-score [9]	z-score [10]
COc1ccccc1CN1C(=O)c2ccccc2[C@@H](C(=O)NCCN2CCOCC2)[C@@H]1c1ccc(CO)cc1	-0.0157 (inactive)	-0.211	2.67 (inactive)	0.0298 (inactive)	1.56 (inactive)	0.695 (inactive)	0.513	1.26 (inactive)	-0.65 (inactive)	-2.47
CCCC[C@H]1OB(O)C[C@H]2C1=C(C)C[C@H]1C(=O)N(Cc3ccccc3)C(=O)[C@H]12	1.53 (inactive)	-0.147	1.27 (inactive)	0.0503 (inactive)	-0.348 (inactive)	0.157 (inactive)	0.918	0.0393 (inactive)	0.765 (inactive)	0.789
CCOC(=O)C[C@H]1[C@H](OC(=O)c2ccccc2-c2ccccc2)[C@@H](NC(=O)c2ccc3ccccc3c2)c2cc(OCCCO)ccc2N1C(=O)c1ccc2ccccc2n1	0.0514 (inactive)	-0.193	4.5 (inactive)	0.759 (inactive)	-0.62 (inactive)	0.452 (inactive)	-0.429	0.349 (inactive)	1.08 (inactive)	0.803
COC(=O)[C@]1(Cc2ccccc2N=[N+]=[N-])N=C(c2ccc(OCCCO)cc2)O[C@@H]1c1ccccc1N=[N+]=[N-]	-1.19 (inactive)	-0.236	29.5 (active)	27.4 (active)	-0.495 (inactive)	6.35 (inactive)	0.0559	-0.877 (inactive)	0.755 (inactive)	0.677
CCCN1C(=O)[C@@]2(CCC(=O)OC(C)(C)C)N=C(c3ccc(OCCCO)cc3)O[C@H]2c2ccccc21	0.42 (inactive)	-0.358	35.9 (active)	37.4 (active)	3.51 (inactive)	9.08 (active)	0.237	-2.74 (inactive)	-0.665 (inactive)	-1.96
O=C1C=CC(=O)[C@@H]2CC(COc3ccccc3)=C3[C@@H](CCc4ccccc4)OB(O)C[C@@H]3[C@H]12	-0.365 (inactive)	0.0491	3.41 (inactive)	-0.0365 (inactive)	-0.0433 (inactive)	0.0107 (inactive)	0.0482	-0.511 (inactive)	-3.32 (inactive)	-5.88
CN1C=C(C(=O)OCCS(C)(=O)=O)C(C(=O)OCCS(C)(=O)=O)=CC(CCCO)=CC1C1CC1 (stereo not given)	1.07 (inactive)	0.026	1.43 (inactive)	0.63 (inactive)	0.483 (inactive)	0.16 (inactive)	0.471	-2.51 (inactive)	-1.07 (inactive)	-1.38
Cc1ccc(S[C@]2(C(=O)NCc3ccccc3)CC(=O)N(Cc3ccccc3Cl)[C@@H]2c2ccc(CO)cc2I)cc1	0.196 (inactive)	0.0903	3.44 (inactive)	0.68 (inactive)	1.9 (inactive)	0.255 (inactive)	0.379	2.76 (inactive)	-0.824 (inactive)	0.774
C=C(COC)C(=O)CC[C@@H](OC(=O)c1cccnc1)c1ccc(CO)o1	0.272 (inactive)	-0.0536	1.47 (inactive)	0.145 (inactive)	0.0755 (inactive)	0.038 (inactive)	-0.0125	1.59 (inactive)	0.304 (inactive)	0.21
CN1C(=O)C2C(C1=O)C1C=C(CCCO)C2C(c2cccs2)N1C (stereo not given)	0.325 (inactive)	-0.274	1.52 (inactive)	0.326 (inactive)	1.31 (inactive)	0.181 (inactive)	-0.519	0.108 (inactive)	0.378 (inactive)	1.22
CC(C)(C)OC(=O)CC[C@]1(C(=O)N2CCCCC2)N=C(c2ccc(OCCCO)cc2)O[C@H]1c1ccccc1N=[N+]=[N-]	1.66 (inactive)	0.19	32.1 (active)	28.8 (active)	2.17 (inactive)	7.7 (inactive)	-0.167	-3.53 (inactive)	0.976 (inactive)	-1.46
Cc1ccc(S[C@]2(C(=O)NCC(C)C)CC(=O)N(Cc3ccccc3)[C@@H]2c2ccc(CO)cc2I)cc1	-0.668 (inactive)	0.0597	10.6 (active)	1.16 (inactive)	0.448 (inactive)	0.598 (inactive)	-0.36	1.09 (inactive)	-2.23 (inactive)	0.489
C=C(COC)/C(=C/C[C@H](OC(=O)c1ccncc1)c1cccc(OCCO)c1)c1cc(C(=O)OC)ccc1OC	0.395 (inactive)	0.132	13.5 (active)	2.26 (inactive)	2.48 (inactive)	0.773 (inactive)	-0.625	0.32 (inactive)	0.00792 (inactive)	-1.51
COc1cc(CO)ccc1OC(C)=O	1.48 (inactive)	-0.157	-0.92 (inactive)	-1.73 (inactive)	-0.798 (inactive)	-2.47 (inactive)	1.03	-4.55 (inactive)	-1.36 (inactive)	-0.667
COC(=O)[C@@]1(Cc2ccc(OC)cc2)[C@H]2c3cc(C(=O)N4CCCC4)n(Cc4ccccn4)c3C[C@H]2CN1C(=O)c1ccccc1	-0.824 (inactive)	0.595	3.64 (inactive)	0.537 (inactive)	1.1 (inactive)	0.814 (inactive)	-0.569	0.29 (inactive)	-1 (inactive)	-3.2
CC=CC(O)C1C=CC2C(=O)N(c3ccccc3)C(=O)C2N1Nc1ccc(C(C)C)cc1 (stereo not given)	-1.63 (inactive)	0.424	20.2 (active)	7.4 (inactive)	1.39 (inactive)	1.68 (inactive)	-0.521	-0.68 (inactive)	-3.67 (inactive)	-4.2
CC(=O)Nc1cc(Br)ccc1C(=O)O	-0.657 (inactive)	0.0494	0.552 (inactive)	0.501 (inactive)	-0.904 (inactive)	0.305 (inactive)	-0.107	0.385 (inactive)	-0.128 (inactive)	-0.269
C=CC(COC(C)=O)NS(=O)(=O)c1ccc(Br)cc1 (stereo not given)	-1.32 (inactive)	0.157	0.132 (inactive)	-0.168 (inactive)	-0.73 (inactive)	-0.064 (inactive)	0.495	-0.334 (inactive)	-0.0279 (inactive)	-0.377
O=c1cccc(C=Cc2ccccc2)o1	0.465 (inactive)	-0.29	2.92 (inactive)	0.88 (inactive)	0.488 (inactive)	0.931 (inactive)	-0.39	0.165 (inactive)	-0.562 (inactive)	-0.0341
O=C1N(CCS(=O)(=O)c2ccccc2)c2ccccc2C[C@@]12COC(c1ccc(OCCCO)cc1)=N2	-2.43 (inactive)	0.0804	23.6 (active)	8.71 (active)	2.58 (inactive)	0.764 (inactive)	-0.616	0.759 (inactive)	1.04 (inactive)	-0.312
CCCN1C(=O)[C@]2(COC(c3ccc(OCCCO)cc3)=N2)Cc2ccccc21	-0.516 (inactive)	0.0927	16.9 (active)	2.23 (inactive)	2.31 (inactive)	0.741 (inactive)	-0.0824	-0.248 (inactive)	-0.0403 (inactive)	-1.42
COc1ccc([Si](C)(C)[C@@H]2[C@@H](CC(=O)N3CCC[C@H]3CO)O[C@]3(C(=O)N(C)c4c(Br)cc(C)cc43)[C@H]2C)cc1	-0.674 (inactive)	-0.251	5.59 (inactive)	0.576 (inactive)	0.405 (inactive)	0.768 (inactive)	-0.415	1.73 (inactive)	1.17 (inactive)	3.69
[N-]=[N+]=Nc1ccccc1C[C@]1(C(=O)NCCN2CCOCC2)N=C(c2ccc(OCCCO)cc2)O[C@H]1c1ccccc1	0.0623 (inactive)	0.728	14.1 (active)	1.53 (inactive)	1.37 (inactive)	0.766 (inactive)	-0.0135	-1.92 (inactive)	0.0642 (inactive)	-1.32
COCCOC(=O)N1C(=O)[C@@]2(c3cc(C#CCC(C(=O)OC)C(=O)OC)ccc31)[C@H](c1ccccc1OCCO)N1[C@H](c3ccccc3)[C@H](c3ccccc3)OC(=O)[C@H]1[C@@H]2C(N)=O	0.483 (inactive)	0.479	7.64 (inactive)	2.55 (inactive)	0.678 (inactive)	1.42 (inactive)	-0.127	0.821 (inactive)	0.383 (inactive)	-1.85
CCCCC(CC)C(O)C1C=CC2C(=O)N(c3ccccc3)C(=O)C2N1Nc1ccccc1 (stereo not given)	-1.61 (inactive)	0.448	1.1 (inactive)	-0.627 (inactive)	2.18 (inactive)	-1.72 (inactive)	1.14	-2.98 (inactive)	-5.21 (inactive)	-5.76
COC(=O)c1ccc(C(O)C2C=CC3C(=O)N(C)C(=O)C3N2NC(=O)OC(C)(C)C)o1 (stereo not given)	-1.31 (inactive)	0.0622	0.146 (inactive)	0.52 (inactive)	-0.46 (inactive)	0.533 (inactive)	-0.785	-0.786 (inactive)	-0.929 (inactive)	0.396
